In PubChem BioAssay:
For some of these results: Potency and affinity values are given separately. The source made the active and inactive calls. Unless noted, the rule behind the calls is not given here.

What was measured:
[1] = antimalarial activity against Dd2 strain (AID 2302;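 active = growth inhibition above 50% at the single 2 µM test dose, taken to imply half-maximal potency below 2 µM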;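 note: 0% = DMSO untreated growth and 100% = chloroquine plus artemisinin killed control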); conditions: P. falciparum Dd2 in RBCs, LDH growth readout, 72 h; at 2 µM; hits give high values
[2] = human hepatoma cell viability loss – ATP luminescence, cytotoxicity control for P. falciparum antimalarial project, primary screen (AID 2303;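 active = inhibition above 50%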;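 note: 0% = DMSO wells and 100% = digitonin-killed cells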); conditions: HepG2 viability, 24-48 h, at 10 µM, hits give high values
[3] = target: L-lactate dehydrogenase (Plasmodium falciparum (isolate CDC / Honduras)) (UniProt Q27743); assay: PfLDH activity inhibition – cell lysate, 3D7 strain, counter-screen for P. falciparum growth inhibition project (AID 2304);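 note: 0% = vehicle and 100% = reference inhibitor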; conditions: P. falciparum 3D7 crude extract, LDH APAD/NBT absorbance; at 2 µM; hits give high values
L-lactate dehydrogenase (Plasmodium falciparum (isolate CDC / Honduras)), sequence (Q27743 whole entry, looked up): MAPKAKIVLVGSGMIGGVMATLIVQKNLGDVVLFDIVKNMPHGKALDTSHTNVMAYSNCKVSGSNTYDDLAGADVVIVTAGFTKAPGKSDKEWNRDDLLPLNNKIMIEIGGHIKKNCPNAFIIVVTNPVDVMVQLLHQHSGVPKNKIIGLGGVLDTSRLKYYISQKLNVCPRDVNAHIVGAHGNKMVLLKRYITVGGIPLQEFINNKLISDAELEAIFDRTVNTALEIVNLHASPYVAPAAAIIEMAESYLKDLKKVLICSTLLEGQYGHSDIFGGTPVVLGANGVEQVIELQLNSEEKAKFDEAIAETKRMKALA

[4] = inhibition of 3D7 malaria parasite growth – strain 3D7 (AID 2306);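 note: 0% = DMSO wells and 100% = chloroquine plus artemisinin control wells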; conditions: P. falciparum 3D7 erythrocytic growth, LDH absorbance, 72 h; at 2 µM; hits give high values
[5] = target: Calcium-dependent protein kinase 1 (Plasmodium falciparum (isolate 3D7)) (UniProt P62344); assay: PfCDPK1 kinase inhibitors, biochemical, TCAMS library (AID 1159585; cut-off not given, nearly all actives have IC50 up to about 0.98 µM;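 note: inhibitors leave more ATP so luminescence rises with inhibition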); conditions: recombinant PfCDPK1, Kinase-Glo ATP depletion luminescence
Calcium-dependent protein kinase 1 (Plasmodium falciparum (isolate 3D7)), sequence (P62344 whole entry, looked up): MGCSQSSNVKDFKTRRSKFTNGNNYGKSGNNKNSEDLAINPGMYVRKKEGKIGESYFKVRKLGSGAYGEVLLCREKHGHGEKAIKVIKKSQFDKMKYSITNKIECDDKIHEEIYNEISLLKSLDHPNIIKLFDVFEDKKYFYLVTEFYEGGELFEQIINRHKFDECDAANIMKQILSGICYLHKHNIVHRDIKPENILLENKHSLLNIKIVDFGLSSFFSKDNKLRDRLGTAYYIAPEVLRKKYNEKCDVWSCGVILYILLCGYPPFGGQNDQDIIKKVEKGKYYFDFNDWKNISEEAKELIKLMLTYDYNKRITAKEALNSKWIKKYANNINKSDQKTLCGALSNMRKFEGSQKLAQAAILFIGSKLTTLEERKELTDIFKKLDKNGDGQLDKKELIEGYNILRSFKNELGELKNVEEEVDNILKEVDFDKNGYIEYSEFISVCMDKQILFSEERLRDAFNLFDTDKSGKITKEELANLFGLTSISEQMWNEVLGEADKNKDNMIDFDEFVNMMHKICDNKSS

[6] = target: Plasmodium falciparum protein kinase 6 (PK6, PF3D7_1337100) (UniProt Q8IDW1); assay: PfPK6 kinase inhibitors, biochemical, TCAMS library (AID 1159586); conditions: recombinant PfPK6, Kinase-Glo ATP depletion luminescence
Plasmodium falciparum protein kinase 6 (PK6, PF3D7_1337100), sequence (Q8IDW1 1-305): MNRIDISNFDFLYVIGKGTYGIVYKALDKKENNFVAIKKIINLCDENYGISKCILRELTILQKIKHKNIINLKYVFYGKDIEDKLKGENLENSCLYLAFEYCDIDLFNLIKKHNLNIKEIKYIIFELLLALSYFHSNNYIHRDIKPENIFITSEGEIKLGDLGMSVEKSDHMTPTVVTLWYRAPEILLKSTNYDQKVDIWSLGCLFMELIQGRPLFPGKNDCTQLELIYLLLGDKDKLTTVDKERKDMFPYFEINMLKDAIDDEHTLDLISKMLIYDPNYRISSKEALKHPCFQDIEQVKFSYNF

[7] = target: Protein kinase 7 (PK7), Plasmodium falciparum 3D7 (PF3D7_0213400) (UniProt Q7YTF7); assay: inhibition of Plasmodium PK7 catalytic activity – biochemical, TCAMS antimalarial set, Kinase-Glo luminescence (AID 1159587); conditions: recombinant PfPK7, Kinase-Glo ATP depletion luminescence
Protein kinase 7 (PK7), Plasmodium falciparum 3D7 (PF3D7_0213400), sequence (Q7YTF7 1-343): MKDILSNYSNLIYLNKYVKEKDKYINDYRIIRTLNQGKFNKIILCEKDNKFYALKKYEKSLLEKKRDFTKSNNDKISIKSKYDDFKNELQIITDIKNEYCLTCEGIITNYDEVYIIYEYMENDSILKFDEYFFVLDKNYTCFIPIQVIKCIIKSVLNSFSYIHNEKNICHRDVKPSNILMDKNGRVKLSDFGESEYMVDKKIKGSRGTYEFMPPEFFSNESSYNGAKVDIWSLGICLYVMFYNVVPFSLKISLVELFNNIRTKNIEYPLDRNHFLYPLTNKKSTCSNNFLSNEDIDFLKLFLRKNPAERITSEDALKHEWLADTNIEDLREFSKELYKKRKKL

[8] = target: Calcium-dependent protein kinase 4 (Plasmodium falciparum (isolate 3D7)) (UniProt Q8IBS5); assay: PfCDPK4 kinase inhibitors, biochemical, TCAMS library (AID 1159588; cut-off not given, nearly all actives have IC50 up to about 0.91 µM); conditions: recombinant PfCDPK4, Kinase-Glo ATP depletion luminescence
Calcium-dependent protein kinase 4 (Plasmodium falciparum (isolate 3D7)), sequence (Q8IBS5 whole entry, looked up): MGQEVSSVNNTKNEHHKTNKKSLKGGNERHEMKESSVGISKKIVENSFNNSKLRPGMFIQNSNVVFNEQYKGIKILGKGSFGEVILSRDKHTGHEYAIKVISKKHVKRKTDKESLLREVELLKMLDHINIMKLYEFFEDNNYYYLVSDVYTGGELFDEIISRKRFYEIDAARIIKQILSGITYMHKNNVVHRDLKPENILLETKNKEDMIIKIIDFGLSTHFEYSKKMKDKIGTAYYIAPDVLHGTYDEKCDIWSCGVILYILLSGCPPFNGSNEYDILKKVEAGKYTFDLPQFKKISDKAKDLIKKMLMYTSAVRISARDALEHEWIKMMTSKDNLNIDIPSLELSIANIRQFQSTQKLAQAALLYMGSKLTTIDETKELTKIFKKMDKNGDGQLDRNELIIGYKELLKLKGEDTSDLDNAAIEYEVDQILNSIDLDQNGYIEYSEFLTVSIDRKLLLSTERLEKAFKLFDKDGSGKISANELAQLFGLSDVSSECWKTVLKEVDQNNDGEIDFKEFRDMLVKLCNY

COc1cc2nc(N3CCC(CNC(=O)c4ccc(-c5ccc(C(=O)N(C)C)cc5)c(OCCO)c4)CC3)nc(N)c2cc1OC
active: growth inhibition [4] 96%
inactive: growth inhibition [1] 18% | inhibition [2] 10% | inhibition [3] -3% | outcome [5] | outcome [6] | outcome [7] | outcome [8]

CC(C)NCc1ccc(-c2cccc(CN3CCC(c4ccccc4)CC3)c2)c(C(=O)NCC2CCCCC2)c1
inactive: inhibition [2] 42% | inhibition [3] -5% | outcome [5] | outcome [6] | outcome [7] | outcome [8]
active: growth inhibition [1] 76% | growth inhibition [4] 98%

CCCCN(CCCC)CCCCNc1c2ccccc2nc2ccccc12
active: growth inhibition [1] 100% | growth inhibition [4] 100%
inactive: inhibition [2] 36% | inhibition [3] 0% | outcome [5] | outcome [6] | outcome [7] | outcome [8]

Cc1ccc2nc(C)cc(NN=Cc3ccc([N+](=O)[O-])o3)c2c1
active: growth inhibition [1] 99% | growth inhibition [4] 101%
inactive: inhibition [2] 15% | inhibition [3] -4% | outcome [5] | outcome [6] | outcome [7] | outcome [8]

CN1CCN(c2ccnc3ccc(NC(=O)N(C)c4ccc(Cl)c(Cl)c4)cc23)CC1
inactive: inhibition [2] 5% | inhibition [3] -3% | outcome [5] | outcome [6] | outcome [7] | outcome [8]
active: growth inhibition [1] 85% | growth inhibition [4] 100%

COc1cc(NC(=O)/C=C/c2cc3ccccc3n2C)ccc1OCCN(C(C)C)C(C)C
active: growth inhibition [1] 68% | growth inhibition [4] 99%
inactive: inhibition [2] 16% | inhibition [3] 4% | outcome [5] | outcome [6] | outcome [7] | outcome [8]

Cn1cnc2c(SCc3ccccc3OCc3ccccc3)ncnc21
inactive: growth inhibition [1] 34% | inhibition [2] 6% | inhibition [3] -3% | outcome [5] | outcome [6] | outcome [7] | outcome [8]
active: growth inhibition [4] 86%

COc1cc2nccc(Nc3ccc(NC(=O)c4ccc(C)cc4)c(O)c3)c2cc1OC
active: growth inhibition [1] 77% | inhibition [2] 96% | growth inhibition [4] 101%
inactive: inhibition [3] 1% | outcome [5] | outcome [6] | outcome [7] | outcome [8]

CN1CCC(Oc2ccc(CN3CC[C@H](NC(=O)c4ccc(Cl)c(F)c4)C3)c3ccccc23)C1 (stereo not given in full)
inactive: inhibition [3] 3% | outcome [5] | outcome [6] | outcome [7] | outcome [8]
active: growth inhibition [1] 65% | inhibition [2] 51% | growth inhibition [4] 101%

CN1CCN(CCCN(Cc2ccc(-c3ccc(CNCc4ccc5c(c4)OCO5)cc3)cc2)C(=O)CCC2CCCC2)CC1
inactive: inhibition [3] 8% | outcome [5] | outcome [6] | outcome [7] | outcome [8]
active: growth inhibition [1] 85% | inhibition [2] 55% | growth inhibition [4] 99%

Cc1ccc(CNC(=O)[C@H](CCCN)Nc2cc(C)nc(NCC3CCCCC3)n2)cc1
inactive: growth inhibition [1] -2% | inhibition [2] 1% | inhibition [3] 0% | outcome [5] | outcome [6] | outcome [7] | outcome [8]
active: growth inhibition [4] 90%

COc1cc(Br)ccc1N1CCN(CCCCNC(=O)c2ccc(NC(=O)c3ccc(Cl)cc3)cc2)CC1
inactive: growth inhibition [1] 33% | inhibition [3] 1% | outcome [5] | outcome [6] | outcome [7] | outcome [8]
active: inhibition [2] 55% | growth inhibition [4] 96%

FC(F)(F)c1ccccc1OCc1cc(-c2ccncc2)c(COc2ccccc2C(F)(F)F)cc1C1=CCNCC1
inactive: inhibition [2] 31% | inhibition [3] -2% | outcome [5] | outcome [6] | outcome [7] | outcome [8]
active: growth inhibition [1] 81% | growth inhibition [4] 98%

CC(=Nc1ccc(Cl)c(Cl)c1)N(C)C
active: growth inhibition [4] 98%
inactive: growth inhibition [1] 0% | inhibition [2] -6% | inhibition [3] 2% | outcome [5] | outcome [6] | outcome [7] | outcome [8]

O=C(c1ccc(Cl)cc1)N1CCCC(C(=O)N(Cc2nnc(-c3ccccc3Cl)o2)C2CC2)C1 (stereo not given)
inactive: inhibition [2] 10% | inhibition [3] 0% | outcome [5] | outcome [6] | outcome [7] | outcome [8]
active: growth inhibition [1] 96% | growth inhibition [4] 95%

Cc1cc(C(F)(F)F)n2nc(C(=O)N(Cc3cncn3Cc3ccccc3F)CC3CC3)cc2n1
active: growth inhibition [1] 100% | growth inhibition [4] 100%
inactive: inhibition [2] -5% | inhibition [3] 1% | outcome [5] | outcome [6] | outcome [7] | outcome [8]

CC(C)(C)NC(=O)C(c1ccc(F)cc1)N(C(=O)c1ccc(CN2CCOCC2)o1)c1ccc(C2CCCCC2)cc1 (stereo not given)
active: growth inhibition [1] 68% | growth inhibition [4] 87%
inactive: inhibition [2] 0% | inhibition [3] -12% | outcome [5] | outcome [6] | outcome [7] | outcome [8]

CN(C)CCNc1cc(-c2ccc3ccccc3c2)nc2ccccc12
active: growth inhibition [1] 58% | growth inhibition [4] 102%
inactive: inhibition [2] 24% | inhibition [3] -5% | outcome [5] | outcome [6] | outcome [7] | outcome [8]

COc1ccc(CN2CCCN(Cc3cccc(NC(=O)c4ccc(-c5ccccc5)cc4)c3)CC2)cc1
inactive: growth inhibition [1] 24% | inhibition [2] 37% | inhibition [3] 1% | outcome [5] | outcome [6] | outcome [7] | outcome [8]
active: growth inhibition [4] 94%

CCCc1cc(Cc2cnc(N)nc2N)cc(CCC)c1O
active: inhibition [2] 64% | growth inhibition [4] 96%
inactive: growth inhibition [1] 5% | inhibition [3] 2% | outcome [5] | outcome [6] | outcome [7] | outcome [8]
